# From PubChem BioAssay (Tox21)
# Inconclusive results are not listed. A call without a number means that no potency is given here. Calls of active or inactive are those of the source. Unless noted, calls follow the shape of the dose curve; as a rule, active = well fitted curve in the direction sought with a large enough effect in the repeat runs; inconclusive = weak or mixed curves; inactive = no such curve, though single readings can be large; an effect the other way counts as inactive or inconclusive. Where a SMILES comes first, the peptide text is derived from it.
# Columns and labels:
# [1] = target: Estrogen receptor (Homo sapiens) (UniProt P03372); experiment: qHTS assay to identify small molecule antagonists of the estrogen receptor alpha (ER-alpha) signaling pathway (AID 743069; active = well fitted curve in the direction sought with a large enough effect in the signal ratio in the repeat runs, not every such curve was filed as active; the % refers to the signal ratio); conditions: HEK293 ER-alpha-UAS-bla, beta-lactamase ratio, antagonist mode; series mostly up to 69.4 µM
# Sequence of Estrogen receptor (Homo sapiens) (P03372 whole entry, looked up): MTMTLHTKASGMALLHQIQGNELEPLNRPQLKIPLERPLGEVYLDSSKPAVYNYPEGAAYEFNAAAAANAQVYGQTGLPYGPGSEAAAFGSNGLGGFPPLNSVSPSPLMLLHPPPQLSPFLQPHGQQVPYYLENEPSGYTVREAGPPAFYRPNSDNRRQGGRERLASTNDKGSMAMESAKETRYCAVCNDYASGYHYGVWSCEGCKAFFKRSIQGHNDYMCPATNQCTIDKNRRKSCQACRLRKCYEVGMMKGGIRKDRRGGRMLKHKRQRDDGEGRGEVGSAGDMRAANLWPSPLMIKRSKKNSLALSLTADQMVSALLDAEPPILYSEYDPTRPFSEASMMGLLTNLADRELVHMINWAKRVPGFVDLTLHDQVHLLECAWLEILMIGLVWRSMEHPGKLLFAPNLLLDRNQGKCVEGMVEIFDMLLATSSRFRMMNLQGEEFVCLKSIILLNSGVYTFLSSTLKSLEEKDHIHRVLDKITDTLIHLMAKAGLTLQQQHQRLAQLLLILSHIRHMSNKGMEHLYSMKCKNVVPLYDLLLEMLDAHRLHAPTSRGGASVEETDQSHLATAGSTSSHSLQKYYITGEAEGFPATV
# Procedure, shortened: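 Fluorescence intensity from a beta-lactamase FRET substrate served as the read-out. Cells: HEK293 with stably integrated ER-alpha-UAS-bla reporter. Agonist 17beta-estradiol was co-added with compounds; incubation 18 hr at 37C, substrate 2 hr at room temperature.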
# [2] = qHTS assay to identify small molecule antagonists of the estrogen receptor alpha (ER-alpha) signaling pathway - cell viability counter screen (AID 743074; calls by dose curve; also: nearly all actives have a fitted effect of over 45% in size); conditions: ERalpha-bla HEK293 viability, CellTiter-Glo luminescence, 18 h; series mostly up to 69.4 µM
# [3] = target: Estrogen receptor (Homo sapiens) (UniProt P03372); experiment: qHTS assay to identify small molecule agonists of the estrogen receptor alpha (ER-alpha) signaling pathway (AID 743075; calls by dose curve); conditions: HEK293 ER-alpha-UAS-bla, beta-lactamase FRET ratio, 18 h; series mostly up to 70.1 µM
# [4] = target: Estrogen receptor (Homo sapiens) (UniProt P03372); experiment: qHTS assay to identify small molecule agonists of the estrogen receptor alpha (ER-alpha) signaling pathway using the BG1 cell line (AID 743079); conditions: BG1Luc4E2 cells, ERE-luciferase agonist, 22 h; series mostly up to 70.3 µM; also: nearly all actives have a fitted effect of over 20% in size
# [5] = qHTS assay to identify small molecule antagonists of the estrogen receptor alpha (ER-alpha) signaling pathway using the BG1 cell line (AID 743080; calls by dose curve;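 also: BG1 cells stimulated with 17beta-estradiol alongside compound; nearly all actives have a fitted effect of over 25% in size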); conditions: BG1Luc4E2 ERE-luciferase antagonist mode, luminescence; series mostly up to 70.3 µM
# Procedure, shortened: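 BG1-Luc-4E2 cells (endogenous full-length ER-alpha, stable 4×ERE-luciferase) were starved 5 days in phenol-red-free medium with 10% charcoal-stripped FBS, plated 24 h, then given compound plus 17beta-estradiol for 21.5 h at 37 C; ONE-Glo luminescence read after 30 min.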
# [6] = qHTS assay to identify small molecule antagonists of the estrogen receptor alpha (ER-alpha) signaling pathway using the BG1 cell line - cell viability counter screen (AID 743081); conditions: BG1Luc4E2 viability, CellTiter-Fluor, 22 h; series mostly up to 70.3 µM;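 also: compound given together with 17beta-estradiol as the ER stimulus; nearly all actives have a fitted effect of over 45% in size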
# Aromatase (Homo sapiens) = Aromatase (Homo sapiens) (UniProt P11511); experiment: qHTS assay to identify aromatase inhibitors (AID 743083); conditions: MCF-7 aro ERE, testosterone-driven ERE luciferase, 24 h; series mostly up to 70.3 µM; also: nearly all actives have a fitted effect of over 55% in size
# Sequence of Aromatase (Homo sapiens) (P11511 whole entry, looked up): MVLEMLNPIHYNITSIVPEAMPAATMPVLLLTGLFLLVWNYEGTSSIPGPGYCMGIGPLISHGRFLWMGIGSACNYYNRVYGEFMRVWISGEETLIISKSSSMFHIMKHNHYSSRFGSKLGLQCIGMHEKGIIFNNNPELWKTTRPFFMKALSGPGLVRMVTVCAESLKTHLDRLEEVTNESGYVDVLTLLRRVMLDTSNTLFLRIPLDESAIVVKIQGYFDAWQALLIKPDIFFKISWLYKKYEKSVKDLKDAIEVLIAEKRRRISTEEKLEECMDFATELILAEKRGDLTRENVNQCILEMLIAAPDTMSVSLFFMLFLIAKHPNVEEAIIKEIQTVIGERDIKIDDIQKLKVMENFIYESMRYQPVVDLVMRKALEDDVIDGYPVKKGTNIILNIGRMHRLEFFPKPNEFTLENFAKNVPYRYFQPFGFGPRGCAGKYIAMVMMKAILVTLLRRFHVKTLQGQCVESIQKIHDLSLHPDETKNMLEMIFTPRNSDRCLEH
# [7] = qHTS assay to identify aromatase inhibitors - cell viability counter screen (AID 743084); conditions: MCF-7 aro ERE viability, CellTiter-Fluor, 24 h; series mostly up to 70.3 µM;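 also: cells stimulated with testosterone during compound exposure; nearly all actives have a fitted effect of over 55% in size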
# [8] = target: Aryl hydrocarbon receptor (Homo sapiens) (UniProt P35869); experiment: qHTS assay to identify small molecule that activate the aryl hydrocarbon receptor (AhR) signaling pathway (AID 743085); conditions: HepG2 AhR-luc (HG2L7.5c1), luciferase, 24 h; series mostly up to 70.3 µM;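 also: HG2L7.5c1 human HepG2 liver cells with stably integrated DRE-driven firefly reporter; nearly all actives have a fitted effect of over 15% in size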
# Sequence of Aryl hydrocarbon receptor (Homo sapiens) (P35869 whole entry, looked up): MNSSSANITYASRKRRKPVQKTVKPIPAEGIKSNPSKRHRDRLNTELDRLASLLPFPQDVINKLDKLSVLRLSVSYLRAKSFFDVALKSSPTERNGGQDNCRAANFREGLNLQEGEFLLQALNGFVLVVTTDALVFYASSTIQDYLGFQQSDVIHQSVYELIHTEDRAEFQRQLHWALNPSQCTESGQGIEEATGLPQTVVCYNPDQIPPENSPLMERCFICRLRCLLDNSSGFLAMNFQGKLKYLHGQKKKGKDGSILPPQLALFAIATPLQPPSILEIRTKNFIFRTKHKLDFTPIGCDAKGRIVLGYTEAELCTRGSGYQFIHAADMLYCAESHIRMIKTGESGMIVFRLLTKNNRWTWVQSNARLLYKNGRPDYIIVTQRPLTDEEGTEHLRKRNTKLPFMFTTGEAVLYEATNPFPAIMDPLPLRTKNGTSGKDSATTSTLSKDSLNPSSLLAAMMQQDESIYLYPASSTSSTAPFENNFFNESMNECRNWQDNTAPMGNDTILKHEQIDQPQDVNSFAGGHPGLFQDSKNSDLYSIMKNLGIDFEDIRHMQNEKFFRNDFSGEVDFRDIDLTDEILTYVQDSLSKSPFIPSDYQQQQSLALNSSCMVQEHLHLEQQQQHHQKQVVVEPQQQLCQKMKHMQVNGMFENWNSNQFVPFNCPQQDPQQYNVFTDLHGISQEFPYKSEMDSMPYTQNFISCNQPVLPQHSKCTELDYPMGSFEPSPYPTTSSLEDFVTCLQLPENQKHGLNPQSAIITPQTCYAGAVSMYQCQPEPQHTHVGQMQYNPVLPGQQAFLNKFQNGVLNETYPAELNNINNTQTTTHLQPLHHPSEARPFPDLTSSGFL
# Procedure, shortened: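 Cell line HG2L7.5c1 (human hepatoma, 20× DRE-luc). Plated, 5 h 37C, compound/DMSO added, 24 h 37C. CellTiter-Fluor 30 min 37C → fluorescence; then ONE-Glo 30 min RT → luminescence.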
# [9] = qHTS assay to identify small molecule that activate the aryl hydrocarbon receptor (AhR) signaling pathway - cell viability counter screen (AID 743086); conditions: HepG2-AhR-luc viability, CellTiter-Fluor, 24 h; series mostly up to 70.3 µM;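 also: HepG2 liver cells carrying the AhR DRE luciferase reporter; nearly all actives have a fitted effect of over 45% in size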
# Procedure, shortened: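 Cytotoxicity counter screen: CellTiter-Fluor signal (30 min, 37 C) in 4000 HepG2 cells/well carrying the DRE-luciferase reporter, following 24 h compound exposure at 37 C.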
# [10] = target: Peroxisome proliferator-activated receptor gamma (Homo sapiens) (UniProt P37231); experiment: qHTS assay to identify small molecule agonists of the peroxisome proliferator-activated receptor gamma (PPARg) signaling pathway (AID 743094; active = well fitted activation curve with a large enough effect in the signal ratio in the repeat runs, not every such curve was filed as active; the % refers to the signal ratio); conditions: HEK293H PPARg-UAS-bla, beta-lactamase FRET ratio, 17 h; series mostly up to 57 µM
# Sequence of Peroxisome proliferator-activated receptor gamma (Homo sapiens) (P37231 whole entry, looked up): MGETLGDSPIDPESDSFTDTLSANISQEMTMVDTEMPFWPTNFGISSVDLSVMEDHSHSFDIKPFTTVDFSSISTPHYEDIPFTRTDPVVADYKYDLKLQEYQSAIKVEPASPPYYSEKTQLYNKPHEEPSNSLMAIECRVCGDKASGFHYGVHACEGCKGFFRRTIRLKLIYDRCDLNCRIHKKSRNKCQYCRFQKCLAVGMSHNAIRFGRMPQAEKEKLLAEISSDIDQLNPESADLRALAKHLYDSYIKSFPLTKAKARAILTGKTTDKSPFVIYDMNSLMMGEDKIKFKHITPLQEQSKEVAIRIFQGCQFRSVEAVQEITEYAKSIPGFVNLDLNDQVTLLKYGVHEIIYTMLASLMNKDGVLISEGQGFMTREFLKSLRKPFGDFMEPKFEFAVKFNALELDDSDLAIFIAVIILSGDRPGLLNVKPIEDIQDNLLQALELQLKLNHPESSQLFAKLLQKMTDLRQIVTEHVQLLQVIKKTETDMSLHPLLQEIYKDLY
# Procedure, shortened: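 Reporter activation was scored by fluorescence of cleaved LiveBLAzer B/G substrate (1 h, room temperature) in PPARg-bla HEK293H cells previously treated 17 h at 37C with DMSO-dissolved compounds.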
# [11] = target: Peroxisome proliferator-activated receptor gamma (Homo sapiens) (UniProt P37231); experiment: qHTS assay to identify small molecule antagonists of the peroxisome proliferator-activated receptor gamma (PPARg) signaling pathway (AID 743191; calls by dose curve; also: nearly all actives have a fitted effect of over 30% in size); conditions: HEK293H PPARg-UAS-bla, beta-lactamase ratio, antagonist, 17 h; series mostly up to 62.6 µM
# Procedure, shortened: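 Beta-lactamase reporter under UAS control in HEK293H PPARg-bla cells; compound treatment 17 h at 37C. Read-out: fluorescence intensity after 1 h room-temperature incubation with LiveBLAzer B/G FRET substrate.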
# [12] = qHTS assay for small molecule agonists of the antioxidant response element (ARE) signaling pathway (AID 743202; active = well fitted activation curve with a large enough effect in the signal ratio in the repeat runs, not every such curve was filed as active; the % refers to the signal ratio; also: potency is read from the fitted curve at half-maximal effect); conditions: HepG2 ARE-bla reporter, beta-lactamase FRET, 16 h; series mostly up to 73.3 µM
# Procedure, shortened: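 Beta-lactamase reporter activity, read as fluorescence intensity, reflects ARE/Nrf2 pathway induction in HepG2 cells after 16 h compound exposure at 37 C; substrate loading was 2 h at room temperature.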
# [13] = qHTS assay for small molecule agonists of the antioxidant response element (ARE) signaling pathway - cell viability counter screen (AID 743203; calls by dose curve; also: nearly all actives have a fitted effect of over 55% in size); conditions: ARE-bla HepG2 viability, CellTiter-Glo luminescence, 16 h; series mostly up to 73.3 µM
# Procedure, shortened: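 Viability counter screen: stably transfected ARE-bla HepG2 line, 16 hrs compound exposure at 37C/5% CO2, ATP-based CellTiter-Glo luminescence measured in the reporter wells.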
# [14] = qHTS assay for small molecule activators of the heat shock response signaling pathway - cell viability counter screen (AID 743209); conditions: HSE-bla HeLa viability, CellTiter-Glo luminescence, 5 h; series mostly up to 62.6 µM; also: nearly all actives have a fitted effect of over 50% in size
# Procedure, shortened: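 Viability of HSE-bla HeLa cells is measured with CellTiter-Glo in the wells already used for the reporter read. Compound exposure lasts 5 h at 37 C, and luminescence is read after 30 min at room temperature.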
# [15] = qHTS assay for small molecule activators of the heat shock response signaling pathway (AID 743210; active = well fitted activation curve with a large enough effect in the signal ratio in the repeat runs, with a control signal flat, not every such curve was filed as active; the % refers to the signal ratio;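 also: HeLa cells with beta-lactamase reporter driven by heat shock elements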); conditions: HeLa HSE-bla reporter, beta-lactamase ratio, 5 h; series mostly up to 62.6 µM
# Procedure, shortened: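 Fluorescence from a cleaved B/G FRET substrate (2.5 h, room temp) reports HSE-driven beta-lactamase in HeLa cells treated 5 h at 37 C with DMSO-dissolved compounds.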
# [16] = qHTS assay to identify small molecule agonists of the peroxisome proliferator-activated receptor delta (PPARd) signaling pathway - cell viability counter screen (AID 743211); conditions: PPARd-bla HEK293H viability, CellTiter-Glo luminescence, 17 h; series mostly up to 62.6 µM; also: nearly all actives have a fitted effect of over 55% in size
# Procedure, shortened: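 HEK293H PPARd-bla, 3000 cells/well; 5 h preincubation 37C/5% CO2; cpd in DMSO, 17 h 37C; B/G FRET substrate 2 h RT; CellTiter-Glo 30 min RT, luminescence.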
# [17] = qHTS assay to identify small molecule antagonists of the peroxisome proliferator-activated receptor gamma (PPARg) signaling pathway - cell viability counter screen (AID 743194); conditions: PPARg-bla HEK293H viability, CellTiter-Glo luminescence, 17 h, co-treated with 50 nM rosiglitazone; series mostly up to 62.6 µM; also: nearly all actives have a fitted effect of over 55% in size
# Procedure, shortened: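 Viability was measured as CellTiter-Glo luminescence in GeneBLAzer PPARg UAS-bla HEK293H cells. These cells had been exposed 17 h at 37 C to compounds together with rosiglitazone at 50 nM final, with the beta-lactamase readout taken in the same wells.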
# [18] = test system: thyroid hormone receptor (rat, GH3 cells); experiment: qHTS assay to identify small molecule agonists of the thyroid receptor (TR) signaling pathway (AID 743066; calls by dose curve); conditions: GH3.TRE-Luc cells, TR agonist luciferase, 24 h; series mostly up to 83.9 µM
# [19] = qHTS assay to identify small molecule antagonists of the thyroid receptor (TR) signaling pathway (AID 743065); conditions: GH3.TRE-Luc, T3-stimulated luciferase inhibition, 23.5 h; series mostly up to 70.3 µM; also: nearly all actives have a fitted effect of over 55% in size
# Procedure, shortened: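 Antagonism measured as loss of luciferase signal in GH3 cells stably carrying a TRE-luciferase reporter, co-treated with compound and T3 (1 nM final) for 23.5 h at 37 C. Viability was read in the same well by CellTiter-Fluor.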
SMILES,outcome [1],outcome [2],Potency [3],Potency [4],outcome [5],Potency [6],outcome (Aromatase (Homo sapiens)),Potency [7],Potency [8],Potency [9],Potency [10],outcome [11],Potency [12],outcome [13],Potency [14],outcome [15],outcome [16],outcome [17],outcome [18],Potency [19]
C/C=C(\C)C(C)=O,inactive,inactive,inactive,inactive,inactive,inactive,inactive,inactive,inactive,inactive,inactive,inactive,inactive,inactive,inactive,inactive,inactive,,,
CC(=O)O[C@@H]1CC2CCC1(C)C2(C)C (some centres not stated),,inactive,,,,inactive,inactive,inactive,inactive,,inactive,inactive,inactive,inactive,inactive,inactive,inactive,inactive,,
CC(=O)N[C@@H](CO)C(=O)N[C@@H](CC(=O)O)C(=O)N[C@@H](CCCCN)C(=O)N1CCC[C@H]1C(=O)O (Ac-SDKP-OH),,,,,,,,,,,,inactive,inactive,inactive,inactive,inactive,inactive,inactive,,
CCCCCCCCCOC(=O)CCCCC(=O)OCCCCCCC,,inactive,,,,inactive,inactive,inactive,,inactive,inactive,,,,inactive,inactive,inactive,inactive,,
Nc1nc(-c2ccccc2)c(Br)c(=O)[nH]1,inactive,inactive,inactive,inactive,inactive,inactive,inactive,inactive,,inactive,inactive,inactive,inactive,inactive,inactive,,inactive,inactive,,
C/C(=C1\CCOC(=O)S1)N(C=O)Cc1cnc(C)nc1N,,,,,,,,,,,,,inactive,inactive,inactive,inactive,,inactive,,
CCC(=O)Oc1ccc2c(c1)CC[C@@H]1[C@@H]2CC[C@@]2(C)[C@H]1C[C@@H](OC(=O)CC)[C@@H]2OC(=O)CC,,,,,,,,,,,,inactive,inactive,inactive,inactive,,inactive,inactive,,
C=CCN1C[C@H](C(=O)N(CCCN(C)C)C(=O)NCC)C[C@@H]2c3cccc4[nH]cc(c34)C[C@H]21,inactive,inactive,inactive,inactive,inactive,,inactive,inactive,,inactive,inactive,inactive,inactive,inactive,inactive,inactive,,inactive,,
CC(C)C[C@@H]1[C@H](c2ccccc2)OC(=O)N1CCCN1CCCCCC1,,,,,,,,,,,,inactive,inactive,,inactive,inactive,,inactive,,
NCC1(Cc2noc(=O)[nH]2)CCCCC1,inactive,inactive,inactive,inactive,inactive,inactive,inactive,inactive,inactive,inactive,inactive,,,inactive,inactive,inactive,inactive,,,
CCOC(CN1CCN(CC(C)C(=O)c2ccccc2)CC1)c1ccccc1 (configuration not stated),,inactive,,,,inactive,,inactive,,,inactive,,10.3 µM (active),,inactive,inactive,inactive,inactive,inactive,
C=CC(=O)OCC1CCCO1 (configuration not stated),inactive,,inactive,inactive,inactive,inactive,inactive,inactive,,,inactive,inactive,,inactive,inactive,inactive,inactive,,,inactive
OC1(c2ccc(Cl)cc2)CCNCC1,,,,,,,,,,,,inactive,inactive,inactive,inactive,inactive,inactive,inactive,,
CC(C)NC(=O)c1ccc(C=O)cc1,,,,,,,,,,,,,,,inactive,inactive,inactive,inactive,,
CC(C)(CO)C(O)C(=O)NCCCO (configuration not stated),inactive,inactive,inactive,inactive,inactive,inactive,inactive,inactive,,inactive,,,inactive,,inactive,inactive,inactive,inactive,,
CC(C)OC(=O)OCOP(=O)(CO[C@H](C)Cn1cnc2c(N)ncnc21)OCOC(=O)OC(C)C,inactive,inactive,inactive,inactive,inactive,inactive,,inactive,inactive,inactive,inactive,inactive,11.9 µM (active),inactive,inactive,inactive,inactive,inactive,inactive,
CO/N=C(/C(=O)N[C@@H]1C(=O)N2C(C(=O)[O-])=C(C[n+]3ccn4ncccc43)CS[C@H]12)c1nsc(N)n1,inactive,inactive,inactive,inactive,inactive,inactive,inactive,inactive,inactive,inactive,inactive,inactive,inactive,,inactive,,inactive,inactive,,
COc1cc2c(cc1OC)CN(C(=O)[C@H](C)N[C@@H](CCc1ccccc1)C(=O)O)[C@H](C(=O)O)C2,,,,,,,,,,,,,inactive,inactive,inactive,inactive,inactive,inactive,,
O=C(CCCl)NCCc1ccccc1,,,,,,,,,,,,,inactive,inactive,inactive,inactive,inactive,inactive,,
O=Cc1cc2ccccc2o1,,inactive,,,,inactive,inactive,inactive,inactive,inactive,inactive,inactive,,inactive,inactive,inactive,inactive,,,
C=C(C)[C@@H]1CC=C(C)CC1,inactive,inactive,inactive,,inactive,inactive,inactive,inactive,inactive,inactive,,,,,inactive,inactive,inactive,,,
COc1cc(/C=C/C(N)=O)cc(OC)c1OC,,,,,,,,,,,,,inactive,inactive,inactive,,inactive,,,
CCN1CCCC1CN (configuration not stated),,,,,,,,,,,,inactive,,inactive,inactive,,inactive,inactive,,
O=C(CN1CCNCC1)NC1CCCCC1,inactive,inactive,inactive,inactive,inactive,inactive,inactive,inactive,inactive,,inactive,inactive,inactive,,inactive,inactive,inactive,,,
